Measured values reported in PubChem BioAssay (NCATS).
Values joined by “and” are separate entries in the source; they are usually repeats but may differ in a detail not shown here. Equal values may be shown once. Results filed as inconclusive are left out. Active and inactive are the calls of the source. Unless noted, calls come from the whole dose curve; as a rule, active = well fitted curve in the direction sought with a large enough effect; inconclusive = small, poorly fitted or top-dose-only effect, or another doubt; inactive = no such curve, though single readings can be large; an effect the other way counts as inactive or inconclusive.

What was measured:
[1] = target: Peroxisome proliferator-activated receptor alpha (Homo sapiens) (UniProt Q07869); assay: qHTS assay for small molecule agonists of the peroxisome proliferator-activated receptor alpha (PPARalpha) signaling pathway (AID 651778); conditions: PathHunter PPARalpha complementation, chemiluminescence, 6 h; max response: stronger effect = higher value; note: % of control where 0% means no effect
In short: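 Chemiluminescence from complemented enzyme reported PPARalpha activation in cells after 6 hr of compound treatment at 37 C. The detection reagent was incubated for 60 min at room temperature, and compounds were scored as agonists.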

[2] = qHTS for compounds that reverse cellular toxicity of Amyloid beta (A-beta) peptide in yeast: LOPAC Validation Assay (AID 720559);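 note: plate controls were DMSO for no effect and equimolar ferric chloride plus clioquinol rescue for full effect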
In short: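 Yeast expressing toxic A-beta grown with pinned compounds at 30 C for 48 hr. Growth measured as absorbance at 600 nm; data normalized to DMSO and to an equimolar FeCl3/clioquinol mixture as positive control.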

[3] = qHTS for Activators of Parkin Expression: LOPAC Validation Assay (NLuc Reporter) (AID 720572;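 note: 0% = DMSO and 100% = positive control compound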)
In short: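 Parkin promoter-driven FLuc/NLuc neuronal reporter cells; 24 h plating, 7-pt dose response, 24 h at 37 C/5% CO2; FLuc then NanoLuc reagent, 10 min each, luminescence; DMSO/positive control normalized.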

[4] = qHTS for Activators of Parkin Expression: LOPAC Validation Assay (FLuc Reporter) (AID 720573; note: potency is the fitted concentration of half-maximal effect)
In short: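 Neuronal cell line stably expressing FLuc/NLuc coincidence reporter under the Parkin promoter, 1,500 cells/well, dosed 24 h after seeding in 7-point series for 24 h at 37 C. FLuc luminescence read; normalized to DMSO and positive control (100%).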

[5] = qHTS assay for small molecule agonists of the antioxidant response element (ARE) signaling pathway measured by Nrf2-dependant transcriptional activity (AID 720636; active = well fitted curve in the direction sought with a large enough effect in the repeat runs; an effect the other way counts as inactive or inconclusive;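 note: HepG2 cells with an ARE-driven luciferase reporter; % of control where 0% means no effect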)
In short: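 HepG2 ARE-luc reporter line, 1% dialyzed FBS; 6 hr attachment at 37 C, compound pinned in, 16 hr at 37 C/5% CO2; ONE-Glo, 30 min RT, luminescence read.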

[6] = qHTS assay for small molecule antagonists of the retinoid-related orphan receptor gamma (ROR-gamma) signaling pathway - cell viability counter screen (AID 720652; active = well fitted curve in the direction sought with a large enough effect in the repeat runs; an effect the other way counts as inactive or inconclusive;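 note: series mostly up to about 92 µM; compound exposure lasted 16 hr before ATP read; % is set by controls: 0 for no effect and ±100 for the full control effect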)
In short: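 CHO cells carrying TET-inducible ROR and RORE-luciferase reporter, plated 5 hr, then dosed with compound plus doxycycline. After 16 hr at 37 C, viability read as intracellular ATP by CellTiter-Glo luminescence.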

[7] = qHTS assay for small molecule agonists of the antioxidant response element (ARE) signaling pathway measured by Nrf2-dependant transcriptional activity - cell viability counter screen (AID 720653; active = well fitted curve in the direction sought with a large enough effect in the repeat runs; an effect the other way counts as inactive or inconclusive; note: potency is the fitted concentration of half-maximal effect; for max response: % is set by controls: 0 for no effect and ±100 for the full control effect); conditions: ARE-bla HepG2 viability, CellTiter-Glo ATP luminescence, 16 h; max response: stronger effect = lower value
In short: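 Cytotoxicity counter screen: intracellular ATP quantified by CellTiter-Glo luminescence in the same ARE-bla HepG2 plates, after 16 h compound exposure and a 2 h beta-lactamase substrate step.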

[8] = target: T1, Hexokinase-4 (Homo sapiens) + Glucokinase regulatory protein (Homo sapiens) (UniProt P35557+Q14397); assay: qHTS assay for inhibitors of recombinant human GCK-GKRP interaction: Diaphorase-coupled assay (AID 743205)
In short: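 Compounds pre-incubated 20 min with substrate, then 10 nM GST-GCK with 10 nM FLAG-GKRP added. GCK activity coupled via G6PDH and diaphorase to resorufin (5 mM glucose, 0.4 mM ATP, 0.15 mM NADP+, pH 7.6), read kinetically over 30 minutes at Ex 525/Em 590 nm.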

[9] = target: T1, Hexokinase-4 (Homo sapiens) + Glucokinase regulatory protein (Homo sapiens); assay: qHTS assay for inhibitors of recombinant human GCK-GKRP interaction: ADP-Glo assay (AID 743206);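 note: plate controls were DMSO plus enzyme for no effect and no enzyme for full effect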
In short: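 GST-GCK and FLAG-GKRP (15 nM each in the dispensed mix, with 2 uM S6P) react with 0.4 mM ATP and 5 mM glucose (final) in Hepes pH 7.6 for 60 min at room temperature. ADP is measured by ADP-Glo luminescence.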

[10] = target: T1, Hexokinase-4 (Homo sapiens) + Glucokinase regulatory protein (Homo sapiens); assay: qHTS assay for inhibitors of recombinant human GCK-GKRP interaction: HTRF assay (AID 743207);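 note: 0% = DMSO with GCK present and -100% = DMSO wells lacking GCK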
In short: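 HTRF binding of 5 nM GST-GCK and 5 nM FLAG-GKRP with 2 uM S6P in pH 7.1 Hepes buffer (MgCl2, KCl, DTT, Tween 20, BSA). Anti-FLAG XL665 and anti-GST donor added, 60 min at room temperature; 665/615 nm read, normalized to with- and without-GCK controls.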

[11] = qHTS Assay for Identifying Gametocytocidal Compounds (AID 743244); note: potency is the fitted concentration of half-maximal effect;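 for max response: % is set by controls: 0 for no effect and ±100 for the full control effect; actives lower the fluorescent signal which means gametocytes are killed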; conditions: P. falciparum 3D7 stage III-V gametocytes, alamarBlue, 72 h; max response: stronger effect = lower value
In short: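 Using 20,000 stage III–V 3D7 gametocytes per well, compounds were incubated 72 h under 37 °C/5% CO2. Viability was then assessed by 24 h alamarBlue reduction, measured fluorometrically at 525/598 nm.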

[12] = qHTS assay for cell viability of HEK293 cells (AID 743288); conditions: ATP luminescence (CellTiter-Glo), 18 h; max response: stronger effect = lower value; note: % is set by controls: 0 for no effect and ±100 for the full control effect; nearly all actives have a fitted effect of over 50% in size
In short: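 Parental HEK293 cells, 2,000 per well, preincubated at least 5 h at 37 C, then exposed to compounds in DMSO for 18 h at 37 C. Viability by CellTiter-Glo ATP luminescence after 30 min at room temperature.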

[13] = qHTS assay for cell viability of the p53RE-bla HCT-116 cell line (AID 743292); note: nearly all actives have a fitted effect of over 55% in size; note: potency is the fitted concentration of half-maximal effect
In short: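 Luminescent ATP quantitation (CellTiter-Glo) served as the viability read-out; reagent was added after 16 h compound exposure at 37 C and read after 30 min at room temperature. Cells: p53RE-bla HCT-116, 4,000 per well.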

[14] = target: Nuclear receptor ROR-gamma (Homo sapiens) (UniProt P51449); assay: qHTS assay for small molecule antagonists of the retinoid-related orphan receptor gamma (ROR-gamma) signaling pathway (AID 651802);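 note: luciferase reporter luminescence driven by ROR response element; series mostly up to about 92 µM; % is set by controls: 0 for no effect and ±100 for the full control effect; nearly all actives have a fitted effect of over 60% in size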
In short: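 CHO cells with TET-inducible ROR-gamma and RORE-luciferase reporter, dosed then doxycycline-induced. After 16 h at 37C, One-Glo luminescence read; decreased signal indicates antagonism.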

[15] = qHTS for small molecule inhibitors of Yes1 kinase: Counter Assay (AID 686950);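 note: no kinase present so only ADP-Glo detection of a fixed ADP amount is tested; luminescence from ADP-Glo reporting ADP in a fixed ATP and ADP mixture; series mostly up to about 77 µM; 0% = DMSO wells with ATP plus ADP and -100% = ATP-only wells without ADP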
In short: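 Luminescence read-out from ADP-Glo quantifies a fixed ADP amount (0.02 mM ADP with 0.08 mM ATP) after 60 min at room temperature; signal is normalized between DMSO wells with ATP/ADP and with 0.1 mM ATP alone.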

[16] = target: Tyrosine-protein kinase Yes (Homo sapiens) (UniProt P07947); assay: qHTS for small molecule inhibitors of Yes1 kinase: Primary Screen (AID 686947); note: potency is the fitted concentration of half-maximal effect; nearly all actives have a fitted effect of over 60% in size
In short: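 Yes1 (4 nM) preincubated 20 min with compound, then 60 min room-temperature reaction with 0.1 mM ATP and 0.3 mg/mL poly(E4Y) in pH 7.5 Tris, 10 mM MgCl2. ADP measured by ADP-Glo luminescence, normalised to enzyme/no-enzyme controls.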

[17] = target: Arylsulfatase A (Homo sapiens) (UniProt P15289); assay: qHTS screen for enhancers of Arylsulfatase A (ASA1): LOPAC Validation Assay (AID 720538); note: 0% is about no effect
In short: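 SV40-transformed fibroblasts from an MLD patient (ASA-I179S) were treated with compound for 48 h at 37 C. They were then lysed with 0.5 mM pNCS substrate (final) for 14 h at room temperature and stopped with NaOH; signal read by fluorescence (Ex 525/Em 598 nm), with increase denoting enhanced activity.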

T1 sequence (P35557 whole entry, looked up): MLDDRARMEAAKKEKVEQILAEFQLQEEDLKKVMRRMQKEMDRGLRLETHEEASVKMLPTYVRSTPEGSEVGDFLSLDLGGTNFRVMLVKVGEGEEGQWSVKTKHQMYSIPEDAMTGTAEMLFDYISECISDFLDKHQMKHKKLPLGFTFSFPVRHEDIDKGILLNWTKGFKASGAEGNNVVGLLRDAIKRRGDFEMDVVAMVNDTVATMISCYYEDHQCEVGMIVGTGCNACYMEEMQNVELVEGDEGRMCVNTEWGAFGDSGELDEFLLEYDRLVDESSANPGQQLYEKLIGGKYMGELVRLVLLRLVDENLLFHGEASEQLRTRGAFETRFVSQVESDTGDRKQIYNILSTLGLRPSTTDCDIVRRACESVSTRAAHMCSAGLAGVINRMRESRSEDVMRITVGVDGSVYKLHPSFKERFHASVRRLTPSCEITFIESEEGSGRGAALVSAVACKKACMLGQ
T1 sequence (Q14397 whole entry, looked up): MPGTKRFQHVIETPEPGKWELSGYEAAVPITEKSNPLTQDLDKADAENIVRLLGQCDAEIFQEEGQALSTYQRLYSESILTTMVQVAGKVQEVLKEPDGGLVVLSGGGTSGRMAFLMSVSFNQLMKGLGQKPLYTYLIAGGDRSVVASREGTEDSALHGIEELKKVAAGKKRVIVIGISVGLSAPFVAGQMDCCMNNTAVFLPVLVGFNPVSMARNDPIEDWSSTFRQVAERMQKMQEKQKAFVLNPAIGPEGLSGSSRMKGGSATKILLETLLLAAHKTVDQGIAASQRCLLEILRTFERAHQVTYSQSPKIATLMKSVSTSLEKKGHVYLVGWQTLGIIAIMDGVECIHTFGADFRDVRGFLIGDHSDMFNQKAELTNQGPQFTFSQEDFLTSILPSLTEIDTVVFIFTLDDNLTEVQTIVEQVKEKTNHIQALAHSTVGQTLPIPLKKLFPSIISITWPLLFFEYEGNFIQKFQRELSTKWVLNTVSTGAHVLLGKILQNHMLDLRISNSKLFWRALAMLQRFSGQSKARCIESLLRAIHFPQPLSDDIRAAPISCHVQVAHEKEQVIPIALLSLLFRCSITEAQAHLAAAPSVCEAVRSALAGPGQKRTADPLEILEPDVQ
Sequence of Peroxisome proliferator-activated receptor alpha (Homo sapiens) (Q07869 whole entry, looked up): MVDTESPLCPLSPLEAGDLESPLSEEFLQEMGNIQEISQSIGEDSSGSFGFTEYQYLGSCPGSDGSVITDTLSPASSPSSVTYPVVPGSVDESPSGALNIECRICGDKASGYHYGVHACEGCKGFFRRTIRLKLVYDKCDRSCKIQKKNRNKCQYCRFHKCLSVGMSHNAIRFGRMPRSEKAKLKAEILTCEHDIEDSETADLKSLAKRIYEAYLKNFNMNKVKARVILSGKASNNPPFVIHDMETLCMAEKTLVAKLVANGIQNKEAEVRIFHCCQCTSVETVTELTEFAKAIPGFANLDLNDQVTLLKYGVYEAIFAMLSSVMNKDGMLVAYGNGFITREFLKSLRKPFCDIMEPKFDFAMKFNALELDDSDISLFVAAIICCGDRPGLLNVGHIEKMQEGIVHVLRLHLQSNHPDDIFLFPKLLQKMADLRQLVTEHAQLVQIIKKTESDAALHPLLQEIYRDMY
Sequence of Arylsulfatase A (Homo sapiens) (P15289 whole entry, looked up): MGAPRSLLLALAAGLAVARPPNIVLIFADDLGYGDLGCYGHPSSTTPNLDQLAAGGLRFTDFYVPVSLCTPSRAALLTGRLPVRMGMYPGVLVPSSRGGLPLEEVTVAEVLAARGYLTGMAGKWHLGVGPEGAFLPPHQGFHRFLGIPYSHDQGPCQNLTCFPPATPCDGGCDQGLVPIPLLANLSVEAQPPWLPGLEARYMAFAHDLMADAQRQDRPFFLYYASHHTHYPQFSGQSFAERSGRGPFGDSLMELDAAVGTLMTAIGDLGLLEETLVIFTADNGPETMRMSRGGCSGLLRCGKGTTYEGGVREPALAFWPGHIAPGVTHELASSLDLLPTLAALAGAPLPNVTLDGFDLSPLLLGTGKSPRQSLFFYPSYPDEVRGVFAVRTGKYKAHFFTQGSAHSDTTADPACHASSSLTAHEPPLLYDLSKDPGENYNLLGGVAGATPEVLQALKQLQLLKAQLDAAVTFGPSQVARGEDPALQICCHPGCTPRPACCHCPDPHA
Sequence of Nuclear receptor ROR-gamma (Homo sapiens) (P51449 whole entry, looked up): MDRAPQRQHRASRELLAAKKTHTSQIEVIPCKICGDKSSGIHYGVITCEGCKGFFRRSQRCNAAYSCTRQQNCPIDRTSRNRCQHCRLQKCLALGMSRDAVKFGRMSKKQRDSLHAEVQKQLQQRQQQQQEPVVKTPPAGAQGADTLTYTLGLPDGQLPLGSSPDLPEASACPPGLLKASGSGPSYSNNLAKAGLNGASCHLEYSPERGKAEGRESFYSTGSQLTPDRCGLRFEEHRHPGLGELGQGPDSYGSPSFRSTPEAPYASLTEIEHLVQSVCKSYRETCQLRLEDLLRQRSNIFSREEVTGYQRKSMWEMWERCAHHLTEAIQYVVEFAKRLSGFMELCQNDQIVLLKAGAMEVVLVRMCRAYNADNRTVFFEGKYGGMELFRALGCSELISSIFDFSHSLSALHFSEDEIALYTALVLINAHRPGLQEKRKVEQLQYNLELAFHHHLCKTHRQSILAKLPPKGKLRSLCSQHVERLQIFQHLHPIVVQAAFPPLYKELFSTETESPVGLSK
Sequence of Tyrosine-protein kinase Yes (Homo sapiens) (P07947 whole entry, looked up): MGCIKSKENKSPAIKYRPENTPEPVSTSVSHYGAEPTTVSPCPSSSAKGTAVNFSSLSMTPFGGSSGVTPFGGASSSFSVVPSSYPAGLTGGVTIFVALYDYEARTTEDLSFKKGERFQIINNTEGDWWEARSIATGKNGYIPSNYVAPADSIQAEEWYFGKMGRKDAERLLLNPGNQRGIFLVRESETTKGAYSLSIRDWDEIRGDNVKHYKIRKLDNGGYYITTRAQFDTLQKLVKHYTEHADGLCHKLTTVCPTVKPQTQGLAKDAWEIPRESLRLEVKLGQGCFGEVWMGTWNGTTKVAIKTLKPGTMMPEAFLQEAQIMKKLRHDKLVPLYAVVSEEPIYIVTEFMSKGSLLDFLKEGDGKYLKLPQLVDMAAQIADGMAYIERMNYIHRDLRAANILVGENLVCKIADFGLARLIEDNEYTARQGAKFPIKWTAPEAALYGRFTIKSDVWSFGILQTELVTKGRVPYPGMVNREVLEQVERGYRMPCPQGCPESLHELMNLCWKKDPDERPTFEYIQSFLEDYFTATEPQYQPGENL

CC(C)C(=O)Nc1ccc([N+](=O)[O-])c(C(F)(F)F)c1
inactive: max response [1] -5.17% and -3.96% | outcome [2] | outcome [3] | Potency [4] | outcome [5] | Potency [6] | max response [7] -4.94% and -9.28% | Potency [8] | Potency [9] | Potency [10] | max response [11] -7.87% and -5.86% | max response [12] -5.73% and -15.5% | Potency [13]

O=c1c(-c2ccc(O)cc2)coc2cc(O)cc(O)c12
active: Potency [4] 8.2 µM
inactive: max response [1] -1.44% and -0.484% | Potency [14] | outcome [15] | outcome [2] | max response [7] 0.177% and -1.16% | Potency [8] | Potency [9] | Potency [10] | max response [11] 20.7% and 7.37% | max response [12] -13% and -14.1% | Potency [13]

CC#C[C@]1(O)CC[C@H]2[C@@H]3CCC4=CC(=O)CCC4=C3[C@@H](c3ccc(N(C)C)cc3)C[C@@]21C
inactive: max response [1] -3.32% | outcome [2] | outcome [3] | Potency [4] | outcome [5] | max response [7] -29.2% | Potency [8] | Potency [9] | Potency [10] | Potency [13]

O=C1c2c(O)ccc(O)c2C(=O)c2c(NCCNCCO)ccc(NCCNCCO)c21
inactive: outcome [15] | outcome [2] | outcome [3] | Potency [4] | Potency [8] | Potency [9] | Potency [10]
active: Potency [16] 34.5 µM | Potency [11] 7.94 µM and 1.41 µM

CN(Cc1cnc2nc(N)nc(N)c2n1)c1ccc(C(=O)N[C@@H](CCC(=O)O)C(=O)O)cc1
inactive: max response [1] -3.74% | outcome [2] | outcome [3] | Potency [4] | outcome [5] | Potency [8] | Potency [9] | Potency [10] | max response [11] -2.41% and 9.8%
active: Potency [7] 0.0447 µM | Potency [13] 0.282 µM

CCOC(=O)C(C)(C)Oc1ccc(Cl)cc1
inactive: max response [1] 5.39% | Potency [17] | outcome [2] | outcome [3] | Potency [4] | outcome [5] | max response [7] -4.42% | Potency [8] | Potency [9] | Potency [10] | max response [11] 9.62% and 0.495% | max response [12] -5.02% | Potency [13]

Cn1cnc2c1c(=O)[nH]c(=O)n2C
inactive: max response [1] -2.11% | Potency [17] | outcome [2] | outcome [3] | Potency [4] | outcome [5] | max response [7] 4.98% | Potency [8] | Potency [9] | Potency [10] | max response [11] -9.46% and -3.09% | max response [12] -4% | Potency [13]
